{"source": "PubChem BioAssay AID493170", "about": "(National Center for Advancing Translational Sciences (NCATS), 2011)", "note": "Inconclusive results are not listed. Unmarked numbers belong to inactive results. The source made the active and inactive calls. Calls come from the whole dose curve; as a rule, active = well fitted inhibition curve with a large enough effect; inconclusive = small, poorly fitted or top-dose-only effect, or effect the other way; inactive = flat fitted curve, though single readings scatter. % is set by controls: 0 for no effect and ±100 for the full control effect; potency is the fitted concentration of half-maximal effect."}
{"target": "Ubiquitin carboxyl-terminal hydrolase 2 (Homo sapiens) (UniProt O75604)", "sequence (O75604 whole entry, looked up)": "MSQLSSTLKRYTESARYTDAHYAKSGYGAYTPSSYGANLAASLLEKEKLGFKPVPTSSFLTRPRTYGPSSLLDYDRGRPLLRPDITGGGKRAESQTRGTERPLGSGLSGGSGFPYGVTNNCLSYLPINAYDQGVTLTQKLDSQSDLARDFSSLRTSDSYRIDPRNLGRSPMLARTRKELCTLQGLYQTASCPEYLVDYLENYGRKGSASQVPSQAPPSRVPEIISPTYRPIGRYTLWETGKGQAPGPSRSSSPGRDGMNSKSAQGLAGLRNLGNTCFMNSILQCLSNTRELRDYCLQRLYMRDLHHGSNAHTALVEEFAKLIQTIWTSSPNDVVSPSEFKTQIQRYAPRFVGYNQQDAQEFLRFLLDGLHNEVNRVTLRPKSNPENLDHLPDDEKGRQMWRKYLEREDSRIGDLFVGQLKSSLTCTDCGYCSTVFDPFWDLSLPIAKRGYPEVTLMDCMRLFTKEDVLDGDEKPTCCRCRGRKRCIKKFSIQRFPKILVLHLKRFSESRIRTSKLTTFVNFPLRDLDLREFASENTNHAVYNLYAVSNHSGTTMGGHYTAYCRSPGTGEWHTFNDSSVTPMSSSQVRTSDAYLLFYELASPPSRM", "assay": "Ub-rhodamine 110 based assay for inhibitors Ubiquitin-specific Protease USP2a; note: nearly all actives have a fitted effect of over 50% in size", "conditions": "USP2a Ub-rhodamine110 cleavage, fluorescence; series mostly up to 38.3 µM; activity change, negative = inhibition: at the top concentration", "description": "NIH Molecular Libraries Probe Centers Network [MLPCN] NIH Chemical Genomics Center [NCGC] MLPCN Grant: XO1-MH079852-01 PI Name: Nicholson, Ben. Progenra Inc, Malvern, PA NCGC Assay Overview: Homeostasis of cellular proteins is maintained through a combination of synthesis and degradation. The pathway that accounts for the majority of protein degradation is the ubiquitin-proteasomal pathway. Ubiquitin (Ub) is highly conserved in all cells and the generation of a multi-Ub chain typically targets proteins for degradation by the proteasome. However, ubiquitination is highly reversible and dynamic. Deubiquitination, the reverse process, is catalyzed through the action of enzymes referred to as isopeptidases or deubiquitinating enzymes (DUBs). This group of enzymes is collectively responsible for maintaining adequate pools of free ubiquitin and regulating the ubiquitination status of cellular proteins. The class of DUBs referred to as the ubiquitin-specific proteases (USP) family functions endoproteolytically to cleave Ub chains from a wide range of protein substrates. USP2a deubiquitinates fatty acid synthase (FASN) which has recently been identified as an emerging oncology target. To identify inhibitors of USP2a a cell-free assay was employed. This assay measures cleavage of a profluorescent substrate (Ub-Rhodamine 110; Boston Biochem Cat#: U-555) by USP2a. The assay gives a fluorescent read-out at excitation/emission wavelengths of 485/531. The USP2a enzyme was provided by Progenra, Inc. licensed for sale by LifeSensors, Inc.\nNCGC Assay Protocol: The assay buffer, prepared fresh at the day of the assay, contains 20mM Tris-HCl pH 8.0, 2mM CaCl2, 2mM beta-Mercaptoethanol, 0.05% CHAPS. 3uL of 10 nM (5 nM final) USP2a, was dispensed into a medium-binding black solid Kalypsys 1,536 well plate using the Kalypsys dispenser. The assay plate was then pinned with 23nL compounds in DMSO with a Kalypsys pintool in columns 5-48 (0.3% final DMSO concentration). The negative control was buffer/DMSO only in column 3. The assay plate is incubated at RT for 30min. Subsequently, 3uL of 300 nM Ub-Rhod110 (150 nM final) was dispensed into the plate using a Kalypsys dispenser. Plates were read after every minute for 7 min on a ViewLux (Perkin Elmer) plate reader using the following wavelengths: Ex 485nm /Em 531nm. Data were normalized to the AC100 inhibition (buffer alone). Concentration-response curves were fitted to the normalized data and the concentration-response curves were then classified based on curve quality (r2), response magnitude and degree of measured activity. The time zero reading was used to flag fluorescence artifacts.", "units": {"activity change, negative = inhibition": "%"}}
{"smiles": "CCCCCCCCCCOC(=O)Cn1c(COc2ccccc2OC)[n+](C)c2ccccc21", "activity change, negative = inhibition": -13.7}
{"smiles": "COc1cc(OC)cc(-c2c(C#Cc3ccsc3)c3cc(-c4ccc(OC)c(OC)c4)ccc3n2C)c1", "activity change, negative = inhibition": -6.88}
{"smiles": "COc1cccc(N2C(=O)C3CCCN3C2c2ccc(N(C)C)cc2)c1", "note": "(stereo not given)", "activity change, negative = inhibition": -6.94}
{"smiles": "O=C(NC12CC3CC(CC(C3)C1)C2)C1=COCCO1", "activity change, negative = inhibition": 4.63}
{"smiles": "NS(=O)(=O)c1ccc(NC(=O)CN2CCCCC2)cc1", "activity change, negative = inhibition": 0.599}
{"smiles": "CCCC(c1nnnn1Cc1ccc(OC)cc1)N1CCC(C(N)=O)CC1", "note": "(stereo not given)", "activity change, negative = inhibition": -9.57}
{"smiles": "Cc1ccc(/C=C2/SC(=S)N(c3ccc(S(=O)(=O)Nc4nccs4)cc3)C2=O)cc1", "Potency": "3.55 µM (active)"}
{"smiles": "Cc1cc(C(C)(C)CC(C)(C)C)ccc1OCCOCC[N+](C)(C)Cc1ccccc1", "activity change, negative = inhibition": -5.87}
{"smiles": "c1ccc(-c2ccccc2OCCCN2CCOCC2)cc1", "activity change, negative = inhibition": 3.46}
{"smiles": "CCOC(=O)C1CCN(C(=O)COC(=O)c2c(C)c(CC)nc3ccccc23)CC1", "activity change, negative = inhibition": -0.892}
{"smiles": "O=C(NCCCN1CCCC1=O)c1cccc(N2CCCC2=O)c1", "activity change, negative = inhibition": 0.745}
{"smiles": "O=C(CSc1nc(N2CCCCC2)nc(N2CCCCC2)n1)N1CCN(c2ccccc2)CC1", "activity change, negative = inhibition": -4.93}
{"smiles": "CCCNC(=O)NCc1ccc(N2CCCC2=O)cc1", "activity change, negative = inhibition": -7.89}
{"smiles": "CCCOC(=O)CCCCC1SCC(NC(=O)OC)C1NC(=O)OC", "note": "(stereo not given)", "activity change, negative = inhibition": 6.99}
{"smiles": "O=C1COc2ccc(C(=O)COC(=O)/C=C/c3ccc(Br)o3)cc2N1", "Potency": "2.24 µM (active)"}
{"smiles": "CC(C)(C)C1C=C(Sc2ccccc2)C(=O)O1", "note": "(stereo not given)", "activity change, negative = inhibition": -0.787}
{"smiles": "CC1CCN(c2ccc3c(c2)S(=O)(=O)c2cccc(C(=O)NC4CC4)c2C3=O)CC1", "activity change, negative = inhibition": 2.7}
{"smiles": "O=C(COc1ccccc1)NCCSc1ccccc1", "activity change, negative = inhibition": 4.88}
{"smiles": "Cc1cccc(N=C2NC(=O)/C(=C/C=C/c3ccco3)S2)c1", "Potency": "10 µM (active)"}
{"smiles": "CCNc1sc(C(=O)c2cccs2)c(N)c1-c1nc2ccccc2s1", "activity change, negative = inhibition": -4.43}
{"smiles": "CCn1c(COc2ccc(C)cc2)nnc1SCC(=O)Nc1ccc2c(c1)OCCO2", "activity change, negative = inhibition": -6.14}
{"smiles": "CCC(=O)c1ccc(OCC(=O)NC2CCN(Cc3ccccc3)CC2)cc1", "activity change, negative = inhibition": -5.4}
{"smiles": "C#CCOCCOCCOCCNc1nc(N2CCN(C(=O)CCCCCCCCCCNC(=O)[C@H]([C@@H](C)CC)n3cc(CCCCCN)nn3)CC2)nc(N2CCN(C(=O)CCCCCCCCCCNC(=O)[C@H]([C@@H](C)CC)n3cc(CCCCN=C(N)N)nn3)CC2)n1", "Potency": "12.6 µM (active)"}
{"smiles": "CN1CCN(CCCCOc2ccc(F)cc2)CC1", "activity change, negative = inhibition": -2.66}
{"smiles": "O=C(NC1CCCCC1)C(c1ccco1)N(C(=O)c1csnn1)c1cccc(F)c1", "note": "(stereo not given)", "activity change, negative = inhibition": 1.96}
{"smiles": "COc1ccc(OCC(=O)Nc2ccccc2OC)cc1", "activity change, negative = inhibition": 4.57}
{"smiles": "Cc1ccc(C(=O)N/C(=C/c2cccs2)C(=O)NCc2ccco2)cc1", "activity change, negative = inhibition": 2.38}
{"smiles": "Nc1ccc2nc(-c3ccc(N)c(Cl)c3)[nH]c2c1", "activity change, negative = inhibition": -10.3}
{"smiles": "CSC1=NCCN1C(=O)Cc1ccc(F)cc1", "activity change, negative = inhibition": 6.29}
{"smiles": "COC(=O)CSc1nnc(NC(=O)C2CC(=O)N(c3ccc(F)cc3)C2)s1", "note": "(stereo not given)", "Potency": "11.2 µM (active)"}
{"smiles": "Cn1c(=O)c2c(nc(CN3CCN(C(=O)c4ccco4)CC3)n2CCCc2ccccc2)n(C)c1=O", "activity change, negative = inhibition": -13.3}
{"smiles": "COCCn1nnnc1CN(CCc1ccccc1)Cc1cc2ccc(C)cc2[nH]c1=O", "activity change, negative = inhibition": -6.85}
{"smiles": "Cc1ccccc1N=C1NC(=O)CS1", "activity change, negative = inhibition": 1.95}
{"smiles": "CCc1cc2cccc(C)c2nc1SCC(=O)N1CCN(C(=O)c2ccco2)CC1", "activity change, negative = inhibition": -16.4}
{"smiles": "O=C(N/N=C/C=C/c1ccccc1)c1ccncc1", "activity change, negative = inhibition": -5.04}
{"smiles": "O=C(COC(=O)/C=C/c1ccc(Cl)cc1)NC1CC1", "activity change, negative = inhibition": 2}
{"smiles": "Cc1nc(NC(C)C)c2cnn(CCc3ccccc3)c2n1", "activity change, negative = inhibition": -4.79}
{"smiles": "COc1ccc(CC(NC(C)=O)C(=O)NC2CCN(c3nc(C)cc(C)c3C#N)CC2)c(OC)c1", "note": "(stereo not given)", "activity change, negative = inhibition": -12.1}
{"smiles": "Cc1ccc(NC(=O)CCC(=O)OC(C)C(=O)c2ccccc2)cc1", "note": "(stereo not given)", "activity change, negative = inhibition": -5.77}
{"smiles": "C#CCOCCOCCOCCNc1nc(N2CCN(C(=O)CCCCCCCCCCNC(=O)[C@@H](CCC(=O)O)n3cc(CCCCCN)nn3)CC2)nc(N2CCN(C(=O)CCCCCCCCCCNC(=O)[C@H](CCCCN)n3cc(C[C@@H](C)CC)nn3)CC2)n1", "activity change, negative = inhibition": -15.6}
